Here are results for 6 compounds from ChEMBL document CHEMBL1961873, “Compounds: GSK PKIS; Assays: Nanosyn kinase panel” (2012).

The target in experiment [1] is T1, Ephrin type-B receptor 2 (Homo sapiens) (UniProt P29323).
T1 sequence (whole entry): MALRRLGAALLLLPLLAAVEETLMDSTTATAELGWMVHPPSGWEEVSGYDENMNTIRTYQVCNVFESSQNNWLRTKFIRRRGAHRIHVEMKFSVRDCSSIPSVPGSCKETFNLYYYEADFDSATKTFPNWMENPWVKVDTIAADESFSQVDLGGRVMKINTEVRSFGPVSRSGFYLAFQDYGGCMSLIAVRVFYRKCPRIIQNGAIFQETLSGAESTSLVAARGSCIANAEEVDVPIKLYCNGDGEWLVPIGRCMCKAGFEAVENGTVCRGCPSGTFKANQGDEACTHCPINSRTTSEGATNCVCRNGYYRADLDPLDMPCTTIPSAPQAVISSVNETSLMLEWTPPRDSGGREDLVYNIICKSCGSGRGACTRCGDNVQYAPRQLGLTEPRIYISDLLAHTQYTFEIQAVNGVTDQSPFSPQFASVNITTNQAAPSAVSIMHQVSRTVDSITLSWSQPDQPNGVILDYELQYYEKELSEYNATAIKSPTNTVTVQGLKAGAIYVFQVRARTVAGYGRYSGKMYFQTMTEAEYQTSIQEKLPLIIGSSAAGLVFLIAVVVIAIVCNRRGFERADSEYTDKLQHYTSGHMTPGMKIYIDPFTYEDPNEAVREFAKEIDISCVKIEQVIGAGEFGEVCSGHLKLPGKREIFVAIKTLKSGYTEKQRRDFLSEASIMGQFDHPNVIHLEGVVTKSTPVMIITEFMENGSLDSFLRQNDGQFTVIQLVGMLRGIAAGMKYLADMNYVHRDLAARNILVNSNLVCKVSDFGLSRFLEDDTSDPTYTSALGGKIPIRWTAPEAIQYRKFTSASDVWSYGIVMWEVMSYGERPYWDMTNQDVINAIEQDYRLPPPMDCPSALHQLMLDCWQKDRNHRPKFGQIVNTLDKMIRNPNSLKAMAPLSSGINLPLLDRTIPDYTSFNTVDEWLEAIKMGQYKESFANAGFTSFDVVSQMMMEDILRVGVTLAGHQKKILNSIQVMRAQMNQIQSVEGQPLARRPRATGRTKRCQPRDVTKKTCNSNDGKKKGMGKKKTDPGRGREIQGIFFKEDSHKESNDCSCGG
Conditions: at 1 µM.

The target of experiment [2] is T2, Ephrin type-B receptor 3 (Homo sapiens) (UniProt P54753).
T2 sequence (whole entry): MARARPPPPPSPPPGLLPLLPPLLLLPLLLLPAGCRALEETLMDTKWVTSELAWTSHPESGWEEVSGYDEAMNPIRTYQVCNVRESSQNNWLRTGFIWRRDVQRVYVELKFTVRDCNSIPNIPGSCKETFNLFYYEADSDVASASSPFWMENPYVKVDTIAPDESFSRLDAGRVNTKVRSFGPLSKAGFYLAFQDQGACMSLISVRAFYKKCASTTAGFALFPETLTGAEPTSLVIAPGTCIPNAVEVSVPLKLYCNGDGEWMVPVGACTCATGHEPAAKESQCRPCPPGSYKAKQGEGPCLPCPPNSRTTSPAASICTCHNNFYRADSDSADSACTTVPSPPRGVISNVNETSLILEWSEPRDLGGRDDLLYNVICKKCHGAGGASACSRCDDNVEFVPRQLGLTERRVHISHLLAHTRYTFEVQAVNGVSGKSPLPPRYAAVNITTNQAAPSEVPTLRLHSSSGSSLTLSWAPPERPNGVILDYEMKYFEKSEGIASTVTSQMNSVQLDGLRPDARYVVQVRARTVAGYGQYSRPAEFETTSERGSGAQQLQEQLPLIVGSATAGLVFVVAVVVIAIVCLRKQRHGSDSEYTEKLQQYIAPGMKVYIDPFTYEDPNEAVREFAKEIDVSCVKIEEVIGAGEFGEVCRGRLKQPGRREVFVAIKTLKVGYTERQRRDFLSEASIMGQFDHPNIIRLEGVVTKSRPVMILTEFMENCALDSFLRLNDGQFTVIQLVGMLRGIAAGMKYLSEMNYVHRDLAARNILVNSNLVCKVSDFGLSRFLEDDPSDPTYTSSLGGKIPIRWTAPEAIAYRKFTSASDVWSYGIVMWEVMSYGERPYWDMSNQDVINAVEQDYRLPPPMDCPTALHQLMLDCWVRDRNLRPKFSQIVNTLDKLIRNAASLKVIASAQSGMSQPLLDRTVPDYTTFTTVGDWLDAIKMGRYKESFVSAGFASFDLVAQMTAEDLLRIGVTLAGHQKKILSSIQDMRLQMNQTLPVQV
Conditions: at 0.1 µM.

Experiment [3] deals with T2, Ephrin type-B receptor 3 (Homo sapiens). The settings on record: at 1 µM.
In experiment [4] the target is T3, Ephrin type-B receptor 4 (Homo sapiens) (UniProt P54760).
T3 sequence (whole entry): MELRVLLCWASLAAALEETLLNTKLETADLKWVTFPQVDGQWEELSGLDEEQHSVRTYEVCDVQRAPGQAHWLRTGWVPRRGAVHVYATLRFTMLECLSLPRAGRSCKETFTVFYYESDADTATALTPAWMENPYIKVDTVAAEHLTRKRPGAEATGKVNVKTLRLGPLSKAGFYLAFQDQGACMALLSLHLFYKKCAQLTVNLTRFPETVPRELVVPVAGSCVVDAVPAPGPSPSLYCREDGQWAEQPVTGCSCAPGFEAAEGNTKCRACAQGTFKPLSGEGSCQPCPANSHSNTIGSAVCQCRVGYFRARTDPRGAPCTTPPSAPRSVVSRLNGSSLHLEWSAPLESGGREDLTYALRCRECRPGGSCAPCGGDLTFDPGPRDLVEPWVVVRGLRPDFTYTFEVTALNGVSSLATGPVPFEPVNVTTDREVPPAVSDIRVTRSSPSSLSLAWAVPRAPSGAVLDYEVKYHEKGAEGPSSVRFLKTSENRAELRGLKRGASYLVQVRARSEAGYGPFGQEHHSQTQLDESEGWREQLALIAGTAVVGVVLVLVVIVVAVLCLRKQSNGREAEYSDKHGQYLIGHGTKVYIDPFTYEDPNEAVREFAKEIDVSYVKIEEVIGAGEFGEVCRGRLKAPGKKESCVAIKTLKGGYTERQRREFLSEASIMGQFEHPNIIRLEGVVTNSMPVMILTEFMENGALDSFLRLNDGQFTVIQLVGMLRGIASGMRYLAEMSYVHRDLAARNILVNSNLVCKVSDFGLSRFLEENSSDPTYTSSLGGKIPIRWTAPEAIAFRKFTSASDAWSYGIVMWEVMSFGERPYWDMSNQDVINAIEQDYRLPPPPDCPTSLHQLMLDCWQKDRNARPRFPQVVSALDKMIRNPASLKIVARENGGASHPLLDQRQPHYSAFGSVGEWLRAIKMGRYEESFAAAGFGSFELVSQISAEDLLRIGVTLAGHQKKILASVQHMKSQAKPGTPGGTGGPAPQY
The settings on record: at 0.1 µM.

For experiment [5], the target named is T3, Ephrin type-B receptor 4 (Homo sapiens). The settings on record: at 1 µM.
For experiment [6], the target named is Receptor tyrosine-protein kinase erbB-2 (Homo sapiens) (UniProt P04626). Conditions: at 0.1 µM.
For experiment [7] the target is unchanged. Conditions: at 1 µM.
Experiment [8] addresses Receptor tyrosine-protein kinase erbB-4 (Homo sapiens) (UniProt Q15303). The settings on record: at 0.1 µM.
Experiment [9] has the same target. The settings on record: at 1 µM.
For experiment [10], the target named is Tyrosine-protein kinase Fer (Homo sapiens) (UniProt P16591). The settings on record: at 0.1 µM.
For experiment [11] the target is unchanged. Conditions: at 1 µM.
Experiment [12] addresses Tyrosine-protein kinase Fes/Fps (Homo sapiens) (UniProt P07332). The settings on record: at 0.1 µM.
Experiment [13] has the same target. The settings on record: at 1 µM.
Experiment [14] concerns the target Fibroblast growth factor receptor 1 (Homo sapiens) (UniProt P11362). Conditions: at 0.1 µM.
The target is the same in experiment [15]. Conditions: at 1 µM.
Experiment [16] addresses Fibroblast growth factor receptor 2 (Homo sapiens) (UniProt P21802). The settings on record: at 0.1 µM.
Experiment [17] has the same target. The settings on record: at 1 µM.
Experiment [18] deals with Fibroblast growth factor receptor 3 (Homo sapiens) (UniProt P22607). Conditions: at 0.1 µM.
The target is the same in experiment [19]. The settings on record: at 1 µM.
Experiment [20] concerns the target Fibroblast growth factor receptor 4 (Homo sapiens) (UniProt P22455). The settings on record: at 0.1 µM.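 Also: values are mean percent inhibition of FGFR4.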

Broadly, the inhibition is the relative decrease from the control value, in per cent.

Sequence of Tyrosine-protein kinase Fer (Homo sapiens) (P16591 whole entry, looked up): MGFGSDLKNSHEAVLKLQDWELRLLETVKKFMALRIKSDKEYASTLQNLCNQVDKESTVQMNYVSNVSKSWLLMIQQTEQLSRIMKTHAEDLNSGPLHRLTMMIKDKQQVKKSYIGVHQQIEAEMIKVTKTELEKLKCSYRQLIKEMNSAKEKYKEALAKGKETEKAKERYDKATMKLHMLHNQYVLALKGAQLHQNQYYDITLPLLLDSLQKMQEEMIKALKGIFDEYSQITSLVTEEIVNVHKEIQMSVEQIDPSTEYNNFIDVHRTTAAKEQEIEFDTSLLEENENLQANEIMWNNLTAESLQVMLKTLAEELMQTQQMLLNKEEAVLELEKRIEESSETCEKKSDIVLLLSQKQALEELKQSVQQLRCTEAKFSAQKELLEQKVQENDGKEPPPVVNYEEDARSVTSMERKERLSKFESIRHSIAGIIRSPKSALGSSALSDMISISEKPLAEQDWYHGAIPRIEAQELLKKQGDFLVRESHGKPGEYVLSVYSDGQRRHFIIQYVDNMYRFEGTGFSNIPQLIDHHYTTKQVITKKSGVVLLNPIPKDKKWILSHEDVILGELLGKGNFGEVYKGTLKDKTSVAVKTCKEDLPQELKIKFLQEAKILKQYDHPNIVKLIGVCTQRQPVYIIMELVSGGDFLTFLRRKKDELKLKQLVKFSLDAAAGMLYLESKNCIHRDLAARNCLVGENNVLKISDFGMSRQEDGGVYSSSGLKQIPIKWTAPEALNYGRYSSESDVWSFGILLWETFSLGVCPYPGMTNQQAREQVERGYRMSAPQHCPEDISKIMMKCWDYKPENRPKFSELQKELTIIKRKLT
Sequence of Receptor tyrosine-protein kinase erbB-4 (Homo sapiens) (Q15303 whole entry): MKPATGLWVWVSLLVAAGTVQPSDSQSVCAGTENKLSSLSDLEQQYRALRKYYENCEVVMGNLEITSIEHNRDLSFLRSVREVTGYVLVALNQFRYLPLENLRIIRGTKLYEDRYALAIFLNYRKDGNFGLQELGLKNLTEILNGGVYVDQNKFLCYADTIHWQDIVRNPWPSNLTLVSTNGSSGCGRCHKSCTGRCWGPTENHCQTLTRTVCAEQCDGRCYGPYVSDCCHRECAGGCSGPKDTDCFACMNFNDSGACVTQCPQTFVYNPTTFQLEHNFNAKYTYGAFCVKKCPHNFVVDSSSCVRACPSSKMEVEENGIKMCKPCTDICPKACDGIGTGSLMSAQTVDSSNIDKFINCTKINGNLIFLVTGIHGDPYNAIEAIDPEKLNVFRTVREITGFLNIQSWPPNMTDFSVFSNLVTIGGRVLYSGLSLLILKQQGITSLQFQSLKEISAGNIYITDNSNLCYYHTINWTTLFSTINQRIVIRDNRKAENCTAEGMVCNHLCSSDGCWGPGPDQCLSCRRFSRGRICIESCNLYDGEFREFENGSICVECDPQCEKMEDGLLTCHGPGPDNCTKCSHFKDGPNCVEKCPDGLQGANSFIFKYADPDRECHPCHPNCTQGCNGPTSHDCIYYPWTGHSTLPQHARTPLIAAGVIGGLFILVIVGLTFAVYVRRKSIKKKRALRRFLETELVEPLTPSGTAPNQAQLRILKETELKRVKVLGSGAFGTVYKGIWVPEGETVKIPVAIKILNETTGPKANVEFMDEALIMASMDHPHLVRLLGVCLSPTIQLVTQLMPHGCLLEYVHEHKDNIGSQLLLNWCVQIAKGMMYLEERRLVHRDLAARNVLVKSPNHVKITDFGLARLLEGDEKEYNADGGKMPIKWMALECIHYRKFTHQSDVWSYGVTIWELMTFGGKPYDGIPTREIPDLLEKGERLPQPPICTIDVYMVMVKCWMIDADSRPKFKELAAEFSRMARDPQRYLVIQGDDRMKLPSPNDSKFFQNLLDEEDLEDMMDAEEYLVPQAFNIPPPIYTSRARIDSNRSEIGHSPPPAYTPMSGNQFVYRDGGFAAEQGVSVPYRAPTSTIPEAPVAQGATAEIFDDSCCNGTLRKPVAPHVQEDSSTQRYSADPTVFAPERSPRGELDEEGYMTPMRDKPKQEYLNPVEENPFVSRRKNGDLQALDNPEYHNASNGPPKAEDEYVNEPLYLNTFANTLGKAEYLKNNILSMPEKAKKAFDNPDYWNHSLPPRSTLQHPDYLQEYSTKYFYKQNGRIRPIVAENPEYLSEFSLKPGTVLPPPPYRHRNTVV
Sequence of Receptor tyrosine-protein kinase erbB-2 (Homo sapiens) (P04626 whole entry): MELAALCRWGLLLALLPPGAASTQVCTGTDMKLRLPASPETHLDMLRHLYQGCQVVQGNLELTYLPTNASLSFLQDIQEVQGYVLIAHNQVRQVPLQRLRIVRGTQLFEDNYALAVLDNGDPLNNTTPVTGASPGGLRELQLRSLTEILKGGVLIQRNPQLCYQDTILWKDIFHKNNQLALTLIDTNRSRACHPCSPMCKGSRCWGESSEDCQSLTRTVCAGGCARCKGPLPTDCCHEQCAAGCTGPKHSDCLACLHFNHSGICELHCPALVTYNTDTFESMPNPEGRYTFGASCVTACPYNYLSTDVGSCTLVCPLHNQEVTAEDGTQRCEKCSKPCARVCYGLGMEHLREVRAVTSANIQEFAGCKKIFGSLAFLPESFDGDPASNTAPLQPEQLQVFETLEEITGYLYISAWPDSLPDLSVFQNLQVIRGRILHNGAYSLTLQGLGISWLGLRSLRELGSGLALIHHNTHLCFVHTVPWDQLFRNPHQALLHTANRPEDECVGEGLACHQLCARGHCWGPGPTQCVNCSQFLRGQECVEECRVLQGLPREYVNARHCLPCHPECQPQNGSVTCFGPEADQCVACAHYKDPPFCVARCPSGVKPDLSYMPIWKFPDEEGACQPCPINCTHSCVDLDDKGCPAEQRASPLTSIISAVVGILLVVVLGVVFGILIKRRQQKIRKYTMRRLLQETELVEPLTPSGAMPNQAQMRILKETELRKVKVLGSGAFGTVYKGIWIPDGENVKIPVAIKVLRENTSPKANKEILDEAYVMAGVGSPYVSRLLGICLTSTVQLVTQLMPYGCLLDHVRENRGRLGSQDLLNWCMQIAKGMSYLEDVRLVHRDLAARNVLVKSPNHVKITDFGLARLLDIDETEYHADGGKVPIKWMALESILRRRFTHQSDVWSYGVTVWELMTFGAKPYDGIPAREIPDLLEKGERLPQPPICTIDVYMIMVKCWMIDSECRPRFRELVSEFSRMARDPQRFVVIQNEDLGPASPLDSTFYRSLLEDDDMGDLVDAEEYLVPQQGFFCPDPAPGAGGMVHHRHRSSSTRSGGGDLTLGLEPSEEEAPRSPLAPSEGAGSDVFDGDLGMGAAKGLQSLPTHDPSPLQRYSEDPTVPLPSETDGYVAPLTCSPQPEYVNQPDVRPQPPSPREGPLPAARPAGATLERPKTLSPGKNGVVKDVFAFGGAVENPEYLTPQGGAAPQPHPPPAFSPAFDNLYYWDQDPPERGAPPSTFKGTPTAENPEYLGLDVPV
Sequence of Fibroblast growth factor receptor 3 (Homo sapiens) (P22607 23-806 limits assumed): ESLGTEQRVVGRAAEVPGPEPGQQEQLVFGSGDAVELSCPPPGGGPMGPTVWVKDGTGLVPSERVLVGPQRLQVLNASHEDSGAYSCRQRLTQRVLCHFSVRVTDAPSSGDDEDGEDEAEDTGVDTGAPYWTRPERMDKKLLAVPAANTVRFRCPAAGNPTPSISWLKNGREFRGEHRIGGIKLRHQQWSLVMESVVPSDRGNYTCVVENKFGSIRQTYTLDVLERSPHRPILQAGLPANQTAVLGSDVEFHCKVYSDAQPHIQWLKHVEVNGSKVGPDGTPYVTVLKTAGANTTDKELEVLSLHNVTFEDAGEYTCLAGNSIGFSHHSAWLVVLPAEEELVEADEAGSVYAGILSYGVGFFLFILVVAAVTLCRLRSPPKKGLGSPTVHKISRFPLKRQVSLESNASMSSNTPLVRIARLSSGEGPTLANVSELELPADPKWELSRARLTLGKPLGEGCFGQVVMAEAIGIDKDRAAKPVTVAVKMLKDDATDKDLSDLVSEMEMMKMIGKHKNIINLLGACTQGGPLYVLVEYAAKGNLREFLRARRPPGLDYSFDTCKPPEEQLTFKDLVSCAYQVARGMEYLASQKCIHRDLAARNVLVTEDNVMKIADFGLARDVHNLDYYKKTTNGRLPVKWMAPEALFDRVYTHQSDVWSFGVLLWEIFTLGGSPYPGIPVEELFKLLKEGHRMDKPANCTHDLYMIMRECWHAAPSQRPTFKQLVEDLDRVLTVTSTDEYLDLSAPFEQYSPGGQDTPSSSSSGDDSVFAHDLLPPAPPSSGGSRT
Sequence of Fibroblast growth factor receptor 4 (Homo sapiens) (P22455 22-802 limits assumed): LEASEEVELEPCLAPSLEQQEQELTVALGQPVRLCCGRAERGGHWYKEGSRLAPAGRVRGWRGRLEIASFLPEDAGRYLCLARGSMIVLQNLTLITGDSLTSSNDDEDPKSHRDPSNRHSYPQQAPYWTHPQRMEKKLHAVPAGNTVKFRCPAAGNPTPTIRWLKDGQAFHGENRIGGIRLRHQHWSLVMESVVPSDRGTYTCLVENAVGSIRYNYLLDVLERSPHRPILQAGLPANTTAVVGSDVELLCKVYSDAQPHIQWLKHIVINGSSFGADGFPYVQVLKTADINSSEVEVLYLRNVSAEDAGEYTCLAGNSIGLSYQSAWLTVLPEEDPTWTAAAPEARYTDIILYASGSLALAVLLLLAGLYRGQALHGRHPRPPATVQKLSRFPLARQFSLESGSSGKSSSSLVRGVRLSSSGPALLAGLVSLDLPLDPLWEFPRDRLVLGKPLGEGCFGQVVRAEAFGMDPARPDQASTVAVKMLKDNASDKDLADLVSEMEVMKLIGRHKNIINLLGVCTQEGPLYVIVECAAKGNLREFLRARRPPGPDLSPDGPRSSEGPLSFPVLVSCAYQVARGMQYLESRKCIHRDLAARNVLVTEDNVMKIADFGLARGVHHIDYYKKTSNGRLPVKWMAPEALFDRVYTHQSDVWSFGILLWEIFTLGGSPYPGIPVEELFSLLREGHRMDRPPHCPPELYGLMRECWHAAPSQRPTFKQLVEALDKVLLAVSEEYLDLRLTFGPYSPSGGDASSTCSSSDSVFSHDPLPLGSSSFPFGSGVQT

Take `COC(=O)Nc1nc2ccc(Oc3ccc(NC(=O)Nc4cccc(Cl)c4)cc3)cc2[nH]1`: the inhibition was 68% in [1]; 4.58% in experiment [2]; 5.18% in experiment [3]; 4.66% in experiment [4]; 14.4% in [5]; -0.47% in experiment [6]. Besides, the inhibition in experiment [7] is 5.3%; in experiment [8], 6.76%; in [9], 9.87%; in experiment [10] it was 1.61%; in experiment [11], 2.41%; in experiment [12], 1.11%. Also, the inhibition in experiment [13] came out at 0.57%; in [14], 2.31%; in experiment [15] it was 9.33%; in [16] it was 2.67%; in experiment [17], 2.53%; in experiment [18], 2.97%. Also, the inhibition in experiment [19] was determined as 2.72%; in experiment [20], 0.5%.
As to `CCc1nn2ncccc2c1-c1ccnc(NC2CC2)n1`, the inhibition in [1] came out at 5.11%; in experiment [2] it was 2.18%; in experiment [3], 3.88%; in experiment [4] it was 1.21%; in [5], 3.43%; in experiment [6], 3.58%. Besides, the inhibition in experiment [7] worked out at 5.82%; in experiment [8], 3.42%; in experiment [9], 8.22%; in [10] it was 0.5%; in experiment [11], 4.48%; in experiment [12], 1.57%. Also, the inhibition is 2.04% in [13]; 1.58% in experiment [14]; 7.38% in [15]; 8.21% in [16]; 10.7% in experiment [17]; 6.71% in experiment [18]. For the same compound, the figures for the inhibition in experiment [19] and in experiment [20] were 11% and 4.64%, respectively.
In the case of `COc1ccc(-c2oc3ncnc(N)c3c2-c2ccc(NC(=O)Nc3cc(C(F)(F)F)ccc3F)cc2)cc1`, the inhibition in [1] was 89.9%; in experiment [2], 92.7%; in [3], 99.7%; in experiment [4], 83.7%; in experiment [5], 96.6%; in [6] it was 4.07%. Moreover, the inhibition in experiment [7] amounted to 8.56%; in experiment [8], 12.8%; in experiment [9], 14.6%; in experiment [10], 8.1%; in [11], 64.5%; in experiment [12], 3.91%. In addition, the inhibition stood at 17.1% in [13]; 10.1% in experiment [14]; 66% in experiment [15]; 31.2% in [16]; 75.9% in [17]; 10% in [18]. The inhibition in experiment [19] was 63.8%; in experiment [20], 5.68%.
For `COc1cccc(-n2ncc3c(N/N=C/c4ccc(F)cc4)ncnc32)c1`, the inhibition in [1] is 11.3%; in experiment [2], 4.19%; in experiment [3], 3.79%; in experiment [4], 1.79%; in [5], 3.45%; in experiment [6] it was 2.86%. For the same compound, the inhibition worked out at 4.41% in [7]; 10.8% in [8]; 11.2% in experiment [9]; 2.73% in experiment [10]; 4.95% in experiment [11]; 2.58% in [12]. In addition, the inhibition in experiment [13] is 3.42%; in experiment [14], 2.86%; in experiment [15], -0.23%; in experiment [16], 6.26%; in experiment [17], 8.02%; in experiment [18], 6.59%. Moreover, the inhibition in experiment [19] is 6.78%; in [20] it was -0.12%.
In the case of `CN1CCC(n2cnc(-c3ccc(F)cc3)c2-c2ccnc(Nc3ccccc3)n2)CC1`, the inhibition in experiment [1] came to 44.1%; in experiment [2], 4.66%; in experiment [3] it was 2.3%; in experiment [4] it was 3.77%; in experiment [5], 12.6%; in experiment [6], 5.05%. The inhibition was 15.9% in experiment [7]; 10.6% in [8]; 27.2% in [9]; 1.86% in [10]; 4.62% in experiment [11]; 2.34% in experiment [12]. Also, the inhibition in [13] was 3.11%; in experiment [14], 1.2%; in experiment [15], -0.76%; in experiment [16], 2.32%; in [17], 4.35%; in experiment [18], 4.39%. The inhibition was determined as 0.24% in experiment [19] and 0.09% in experiment [20].
Turning to `Cc1ccc(O)cc1Nc1ccnc2cc(-c3ccccn3)ccc12`, the inhibition stood at 91.9% in experiment [1]; 18.1% in experiment [2]; 53.3% in experiment [3]; 87.3% in experiment [4]; 95.1% in [5]; 2.16% in experiment [6]. In addition, the inhibition was determined as 11.6% in experiment [7]; 35.1% in experiment [8]; 75.6% in [9]; 5.39% in experiment [10]; 8.05% in experiment [11]; 4.23% in experiment [12]. Also, the inhibition was 8.97% in experiment [13]; 15.1% in experiment [14]; 46.6% in experiment [15]; 12.8% in [16]; 43.2% in experiment [17]; 8.93% in [18]. The inhibition in experiment [19] stood at 25.8%; in [20] it was 9.41%.
